One assay has as its system Staphylococcus aureus. Put plainly: Antibacterial activity against Staphylococcus aureus MRSA ATCC 43300 (CO-ADD:GP_020); MIC in CAMBH media using NBS plates, by Resazurin F(560/590). Type of assay: functional. Particulars: Concentration 20 uM, ASSAY_TEST Inhibition of Bacterial Growth, detection method Resazurin, Fluorescence (ex560/em590), MEDIA CAMHB, plate type 384well, CORNING #3640, time 18 hr. (In general: Resazurin is reduced to fluorescent resorufin, in cell work by metabolically active cells.)

Another assay concerns Acinetobacter baumannii. Description: Antibacterial activity against Acinetobacter baumannii ATCC 19606 (CO-ADD:GN_034); MIC in CAMBH media using NBS plates, by Resazurin F(560/590). Conditions: Concentration 20 uM, ASSAY_TEST Inhibition of Bacterial Growth, detection method Resazurin, Fluorescence (ex560/em590), MEDIA CAMHB, plate type 384well, CORNING #3640, time 18 hr. Type of assay: functional.

In the next assay the test system is Escherichia coli. Put plainly: Antibacterial activity against Escherichia coli ATCC 25922 (CO-ADD:GN_001); MIC in CAMBH media using NBS plates, by Resazurin F(560/590). Particulars: Concentration 20 uM, ASSAY_TEST Inhibition of Bacterial Growth, detection method Resazurin, Fluorescence (ex560/em590), MEDIA CAMHB, plate type 384well, CORNING #3640, time 18 hr. Type of assay: functional.

The next assay deals with Klebsiella pneumoniae. Conditions: Concentration 20 uM; ASSAY_TEST Inhibition of Bacterial Growth; detection method Absorption (OD600); MEDIA CAMHB; plate type 384well; NBS; CORNING #3640; time 18 hr.
A further assay relates to Candida albicans. Conditions: 20 µM.
A further assay relates to Cryptococcus neoformans. Conditions: Concentration 20 uM; ASSAY_TEST Inhibition of Fungal Growth; detection method Resazurin; Absorption (OD600-OD570); plate type 384well; NBS; CORNING #3640.

The record followed here is ChEMBL document CHEMBL4296182, “CO-ADD screening of NIH NCI Diversity Set V”.

The term Inhibition denotes the relative decrease from the control value, in per cent.

For part of these data: Results with a measured potency or affinity are listed apart.

In the case of `CC(=O)O[C@H]1CC[C@@]2(C)[C@@H](CC[C@@H]3[C@@H]2CC(=O)[C@@]2(C)[C@H]3C[C@@H]3CC(C)=CC(=O)[C@@H]32)C1`, the Inhibition is 25.43% with Staphylococcus aureus; -5.19% with Acinetobacter baumannii; 14.73% in the assay with Escherichia coli; 18.64% in the assay on Klebsiella pneumoniae; 2.5% with Candida albicans; -9.27% in the assay with Cryptococcus neoformans.

Take `COc1ccccc1NC(=O)c1cc2ccccc2cc1O`: the Inhibition was 12.35% in the assay on Staphylococcus aureus; 5.68% in the assay with Acinetobacter baumannii; 6.98% in the assay with Escherichia coli; 12.44% in the assay with Klebsiella pneumoniae; -0.94% in the assay on Candida albicans; -6.93% in the assay on Cryptococcus neoformans.

With `CCOC(=O)C1(C#N)C(=O)CS/C1=N/c1ccccc1Cl` (stereo not given), the Inhibition in the assay with Staphylococcus aureus was 19.69%; with Acinetobacter baumannii, 6.45%; in the assay with Escherichia coli it was 0.68%; with Klebsiella pneumoniae it was 8.87%; in the assay with Candida albicans, 1.9%; in the assay on Cryptococcus neoformans it was -13.01%.

For `O[C@@H](c1cc(-c2ccc(C(F)(F)F)cc2)nc(C(F)(F)F)c1)[C@H]1CCCCN1`, the Inhibition with Staphylococcus aureus is 4.92%; in the assay with Acinetobacter baumannii it was 7.22%; with Escherichia coli, 8.91%; in the assay on Klebsiella pneumoniae it was 19.18%; with Candida albicans, 3.72%; in the assay with Cryptococcus neoformans, -3.44%.

As to `Nc1nnc(-c2cccnc2)s1`, the Inhibition in the assay on Staphylococcus aureus was -3.99%; in the assay on Acinetobacter baumannii, -10.83%; with Escherichia coli it was 3.28%; in the assay with Klebsiella pneumoniae, -1.35%; in the assay on Candida albicans it was 0.77%; in the assay with Cryptococcus neoformans, -10.94%.

Turning to `Nc1ccccc1-c1nc2cnccc2[nH]1`, the Inhibition with Staphylococcus aureus is 12.51%; with Acinetobacter baumannii it was -12.24%; with Escherichia coli, 9.24%; in the assay on Klebsiella pneumoniae, 2.75%; in the assay with Candida albicans, -2.69%; in the assay with Cryptococcus neoformans it was -6.41%.

In the case of `O=C(Nc1ccc(Cl)c(Cl)c1)c1ccc(Cl)c(Cl)c1`, the Inhibition was 18.37% with Staphylococcus aureus; 5.32% in the assay with Acinetobacter baumannii; 2.55% in the assay with Escherichia coli; 6.19% with Klebsiella pneumoniae; -2.44% with Candida albicans; -2.12% in the assay with Cryptococcus neoformans.

For the molecule `O=c1nc(Oc2ccccc2)nc2ncccn12`, the Inhibition with Staphylococcus aureus was 18.68%; in the assay on Acinetobacter baumannii, 13.4%; with Escherichia coli, 27.8%; with Klebsiella pneumoniae, 4.93%; with Candida albicans, 7.13%; in the assay with Cryptococcus neoformans it was -13.98%.

Take `O=C(/C=C/c1ccc(Cl)s1)c1ccc(Cl)s1`: the Inhibition with Staphylococcus aureus was 14.77%; in the assay with Acinetobacter baumannii it was 5.48%; in the assay with Escherichia coli, -1.03%; with Klebsiella pneumoniae, 0.02%; in the assay on Candida albicans, 4.39%; in the assay on Cryptococcus neoformans it was -6.98%.

Take `Clc1ccc2nc3ccccc3cc2c1`: the Inhibition is 16.29% in the assay on Staphylococcus aureus; 9.09% in the assay with Acinetobacter baumannii; 4.02% in the assay with Escherichia coli; 9.96% in the assay with Klebsiella pneumoniae; 5.41% in the assay on Candida albicans; -4.77% in the assay with Cryptococcus neoformans.

`Cc1cc2c3ccccc3ncn2n1`: the Inhibition with Staphylococcus aureus was 14.33%; with Acinetobacter baumannii it was -9.67%; in the assay on Escherichia coli, 5.54%; with Klebsiella pneumoniae it was 9.54%; in the assay with Candida albicans it was 5.02%; with Cryptococcus neoformans it was -5.91%.

`CCOc1ccc(NC(=S)NC(=O)c2ccco2)cc1`: the Inhibition with Staphylococcus aureus was 8.6%; in the assay with Acinetobacter baumannii it was 0.34%; with Escherichia coli it was 3.81%; in the assay with Klebsiella pneumoniae, 5.03%; with Candida albicans, 7.98%; in the assay on Cryptococcus neoformans it was -14.9%.

On to `Cc1cccc(C)c1NC(=O)NCc1ccco1`, for which the Inhibition with Staphylococcus aureus was -11.45%; with Acinetobacter baumannii, 7.13%; with Escherichia coli it was 6.33%; in the assay on Klebsiella pneumoniae it was 8.14%; in the assay with Candida albicans it was 2.89%; with Cryptococcus neoformans it was -10.4%.

`O=[N+]([O-])c1ccc2[nH]c3nc4ccccc4nc3c2c1`: the Inhibition is 17.59% in the assay with Staphylococcus aureus; 16.49% with Acinetobacter baumannii; -1.33% in the assay with Escherichia coli; -1.62% with Klebsiella pneumoniae; 5.48% in the assay on Candida albicans; 44.37% in the assay on Cryptococcus neoformans.

On to `C[C@@]1(c2ccccc2)O[C@@H]2C[C@H]3[C@@H]4CCC5=CC(=O)C=C[C@]5(C)[C@@]4(F)[C@@H](O)C[C@]3(C)[C@]2(C(=O)CO)O1` [AMCINAFIDE], for which the Inhibition with Staphylococcus aureus is 5.72%; in the assay on Acinetobacter baumannii, -8.64%; in the assay with Escherichia coli it was 8.97%; in the assay with Klebsiella pneumoniae, 3.86%; in the assay with Candida albicans it was 4.92%; in the assay with Cryptococcus neoformans, -9.65%.

As to `CC(=O)CC(=O)Nc1ccc2ccccc2c1`, the Inhibition in the assay on Staphylococcus aureus was -8%; in the assay on Acinetobacter baumannii it was 10.6%; in the assay with Escherichia coli, 5.41%; in the assay with Klebsiella pneumoniae, 9.32%; with Candida albicans it was 7.43%; with Cryptococcus neoformans, -13.72%.

As for `C=C1S/C(=N\c2c(C)cccc2Cl)N(C(=O)c2sc3ccccc3c2Cl)C12CCCCC2`, the Inhibition in the assay with Staphylococcus aureus was 4.2%; with Acinetobacter baumannii, 0.82%; with Escherichia coli, -2.79%; with Klebsiella pneumoniae it was 4.92%; in the assay with Candida albicans, 5.73%; in the assay with Cryptococcus neoformans, 0.57%.

With `CCC1(C(=O)OC)CCc2c(cc(OC)c3ccccc23)C1=O` (stereo not given), the Inhibition with Staphylococcus aureus was 5.5%; in the assay with Acinetobacter baumannii it was -17.62%; in the assay on Escherichia coli, 8.82%; with Klebsiella pneumoniae it was 8.69%; in the assay with Candida albicans it was 3.67%; with Cryptococcus neoformans it was -10.67%.

In the case of `CCOC(=O)Cc1cc(O)c2cc(C)ccc2n1`, the Inhibition was 11.68% in the assay with Staphylococcus aureus; -4.86% with Acinetobacter baumannii; 11.33% with Escherichia coli; 2.93% in the assay on Klebsiella pneumoniae; -1.04% in the assay on Candida albicans; -11.29% in the assay with Cryptococcus neoformans.

For the molecule `O=[N+]([O-])c1cccnc1Oc1cccnc1`, the Inhibition in the assay on Staphylococcus aureus is 16.25%; with Acinetobacter baumannii, -14.38%; in the assay with Escherichia coli, 11.2%; in the assay on Klebsiella pneumoniae, 9.34%; with Candida albicans, -2.59%; in the assay on Cryptococcus neoformans, -10.27%.

As for `N#CC1=C2CCCCC2(O)NC1=O` (stereo not given), the Inhibition in the assay on Staphylococcus aureus was 6.52%; in the assay with Acinetobacter baumannii, -3.34%; in the assay on Escherichia coli, 7.41%; in the assay with Klebsiella pneumoniae, 2.61%; in the assay on Candida albicans it was -0.03%; in the assay with Cryptococcus neoformans it was -5.83%.

With `O=C(O)c1cc(Cl)nnc1O`, the Inhibition with Staphylococcus aureus was 15.87%; in the assay on Acinetobacter baumannii, -4.6%; in the assay with Escherichia coli it was 13.02%; in the assay on Klebsiella pneumoniae it was -7.82%; with Candida albicans, -1.79%; in the assay with Cryptococcus neoformans it was -6.94%.

On to `Cc1cc(NC(=O)NC(=O)c2ccccc2NC(=O)C(C)N)ccc1Oc1ncc(Br)cn1.Cl` (stereo not given), for which the Inhibition in the assay with Staphylococcus aureus is 19.83%; in the assay with Acinetobacter baumannii, -8.48%; in the assay with Escherichia coli, 11.58%; with Klebsiella pneumoniae, 15.35%; in the assay with Candida albicans it was -1.4%; in the assay on Cryptococcus neoformans, -7.47%.

Consider `Cc1cc2c(cc1C)NC1=C(O)C(c3cccc(O)c3)OC1=N2` (stereo not given), for which the Inhibition in the assay with Staphylococcus aureus is 3.69%; in the assay with Acinetobacter baumannii, 4.58%; in the assay on Escherichia coli, -10.78%; in the assay on Klebsiella pneumoniae it was 28.82%; with Candida albicans, 3.61%; with Cryptococcus neoformans, -0.13%.

With `Nc1cc(Nc2ccc(Br)cc2)nc(N)n1`, the Inhibition in the assay on Staphylococcus aureus is 4.17%; in the assay with Acinetobacter baumannii it was 10.22%; in the assay with Escherichia coli it was -12.19%; in the assay on Klebsiella pneumoniae it was 18.33%; in the assay with Candida albicans, 4.62%; with Cryptococcus neoformans it was -4.88%.
